# From PubChem BioAssay (Tox21)
# Several values for one entry are separate records, joined by “and”; a condition that tells them apart may be missing. Equal entries are not always repeated. Inconclusive results are not listed. Where a call stands in place of a potency, no number is given. Activity calls are given as the source filed them. Unless noted, the call rests on the fitted dose curve; in most records, active means well fitted curve in the direction sought with a large enough effect in the repeat runs; inconclusive means weak or mixed curves; inactive means no such curve, though single readings can be large; an effect the other way counts as inactive or inconclusive.
# Columns and labels:
# [1] = qHTS assay to identify small molecule agonists of the estrogen receptor alpha (ER-alpha) signaling pathway in the presence of an antagonist - cell viability counter screen (AID 1259386);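 further: potency means the concentration at half of the fitted maximal effect; cells exposed to compounds for 22 h at 37 °C before the viability read; nearly all actives have a fitted effect of over 30% in size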
# Method in brief: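 In this counter screen, compound effects on VM7Luc4E2 viability were tested in the presence of the antagonist ICI-182,780 at 10.0nM final. Compounds were dosed at 15 concentrations, exposure lasted 22hr, and the CellTiter-Fluor signal was read.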
# [2] = qHTS assay to identify small molecule agonists of the progesterone receptor (PR) signaling pathway - cell viability counter screen (AID 1346799; calls by dose curve; further: nearly all actives have a fitted effect of over 45% in size; further: potency means the concentration at half of the fitted maximal effect)
# Method in brief: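 PR-UAS-bla HEK293T cells, 3,000 per well in medium with 2% charcoal-stripped FBS, were preincubated 6 hr at 37C, then exposed to compounds for 16 hr; viability was read as CellTiter-Glo luminescence after 30 min at room temperature.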
# [3] = qHTS assay to identify small molecule agonists of the TGF-beta/Smad signaling pathway - cell viability counter screen (AID 1346829); further: nearly all actives have a fitted effect of over 45% in size; further: potency means the concentration at half of the fitted maximal effect
# Method in brief: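 Compound-treated SBE-bla HEK 293T cells (5 hr, 37 C) were assessed for viability with CellTiter-Glo in parallel with the reporter read.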
# [4] = molecular target: Thyrotropin-releasing hormone receptor (Homo sapiens) (UniProt P34981); assay: qHTS assay to identify small molecule antagonists of the thyrotropin-releasing hormone receptor (TRHR) signaling pathway (AID 1346877; active means well fitted inhibition curve with a large enough effect in the repeat runs, not every such curve was filed as active; further: series mostly up to about 51 µM)
# Method in brief: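 Kinetic fluorescence (3 min, 1 s resolution) following stimulation with TRH at 1 nM final; HEK293 cells bearing human TRHR; 5 min compound preincubation at RT; concentration-response over 15 points, triplicates.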
# [5] = molecular target: Thyrotropin-releasing hormone receptor (Homo sapiens) (UniProt P34981); assay: qHTS assay to identify small molecule agonists of the thyrotropin-releasing hormone receptor (TRHR) signaling pathway (AID 1346891; calls by dose curve; further: series mostly up to about 58 µM)
# Method in brief: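 TRHR-expressing HEK293 cells were plated 18 h at 37 °C/5% CO2, loaded with calcium dye 2 h at 37 °C, then given compound in DMSO; fluorescence was read kinetically for 3 min at 1 s intervals.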
# [6] = Human pregnane X receptor (PXR) small molecule agonists, qHTS cell viability counter screen (AID 1346977); further: nearly all actives have a fitted effect of over 50% in size; further: potency means the concentration at half of the fitted maximal effect
# Method in brief: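 PXR-Luc HepG2 cells in medium with 5% charcoal-stripped FBS were pre-incubated 5hr, then exposed to compounds for 24hr at 37C. Viability was read in the same wells by CellTiter-Fluor fluorescence, reagent added after 23hr with a 1hr incubation.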
# [7] = Caspase-3/7 induction in CHO-K1 cells by small molecules, qHTS cell viability counter screen (AID 1346979); further: nearly all actives have a fitted effect of over 35% in size; further: potency means the concentration at half of the fitted maximal effect
# Method in brief: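 Wild-type CHO-K1 cells were seeded at 1,500 per well, rested 5hr at 37 C, then exposed to compounds in DMSO. After 16hr, CellTiter-Fluor reagent was added and fluorescence read 1hr later as the viability measure.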
# [8] = Caspase-3/7 induction in HepG2 cells by small molecules, qHTS cell viability counter screen (AID 1346981); further: nearly all actives have a fitted effect of over 30% in size; further: potency means the concentration at half of the fitted maximal effect
# Method in brief: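 In this quantitative HTS counter screen, compounds delivered in DMSO were left on unmodified HepG2 cells for 16 hr at 37 C. Viability was then determined fluorometrically with CellTiter-Fluor, in parallel with caspase-3/7 induction in the same wells.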
# [9] = molecular target: Nuclear receptor subfamily 1 group I member 2 (Homo sapiens) (UniProt O75469); assay: Human pregnane X receptor (PXR) small molecule agonists, qHTS assay (AID 1346982); further: nearly all actives have a fitted effect of over 35% in size; further: potency means the concentration at half of the fitted maximal effect
# Method in brief: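 Reporter HepG2 cells expressing PXR-Luc are cultured in charcoal-stripped FBS (5%), treated with compounds for 24 hr at 37 C, and assayed by ONE-Glo luminescence after 30 min at room temperature.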
# [10] = molecular target: Acetylcholinesterase (Homo sapiens) (UniProt P22303); assay: Acetylcholinesterase (AChE) small molecule antagonists: colormetric cell-based qHTS assay (AID 1347395; calls by dose curve; further: nearly all actives have a fitted effect of over 30% in size)
# Method in brief: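 SH-SY5Y cells, plated overnight at 37 C, were exposed to compounds for 30 min at 37 C and 5% CO2. Acetylthiocholine plus DTNB was then added, and thiocholine from endogenous AChE was quantified colorimetrically after 90 min at 37 C.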
# [11] = qHTS assay to identify small molecule antagonists of the progesterone receptor (PR) signaling pathway - cell viability counter screen (AID 1346798); further: nearly all actives have a fitted effect of over 50% in size; further: potency means the concentration at half of the fitted maximal effect
# Method in brief: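 PR-UAS-bla HEK293T cells in medium with 2% charcoal-stripped FBS were treated with compounds plus R5020 for 16 hr at 37C. Cell viability was then read by CellTiter-Glo luminescence after 30 min at room temperature in the same wells.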
# [12] = qHTS assay to identify small molecule antagonists of the TGF-beta/Smad signaling pathway - cell viability counter screen (AID 1346824); further: nearly all actives have a fitted effect of over 50% in size; further: potency means the concentration at half of the fitted maximal effect
# Method in brief: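 SBE-bla HEK 293T cells, incubated overnight, then compound plus 0.25 ng/mL TGF-beta1 (stock added) for 5 hr at 37 C. Viability was read in the same wells by CellTiter-Glo luminescence after 30 min at room temperature.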
# [13] = qHTS assay to identify small molecule agonists of the TGF-beta/Smad signaling pathway (AID 1346859; active means well fitted activation curve with a large enough effect in the signal ratio in the repeat runs, not every such curve was filed as active; the % refers to the signal ratio; further: series mostly up to about 77 µM)
# Method in brief: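 HEK 293T cells stably carrying a beta-lactamase reporter driven by the Smad binding element were seeded overnight, exposed to DMSO-dissolved compounds for 5 hr at 37 C, 5% CO2, then loaded with FRET substrate for 2 hr at room temperature.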
# [14] = Caspase-3/7 induction in HepG2 cells by small molecules, qHTS assay (AID 1346978); further: nearly all actives have a fitted effect of over 15% in size; further: potency means the concentration at half of the fitted maximal effect
# Method in brief: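 Wild-type HepG2 cells, 2,000/well, settled 5 hr at 37 C and 5% CO2, then compound-treated for 17 hr; caspase-3/7 activity read by luminescent Caspase-Glo 3/7 after 30 min at room temperature.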
# [15] = Caspase-3/7 induction in CHO-K1 cells by small molecules, qHTS assay (AID 1346980); further: nearly all actives have a fitted effect of over 15% in size
# Method in brief: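 Wild-type CHO-K1 cells exposed to compounds for 17hr at 37 C, 5% CO2. Caspase-3/7 activity then measured by Caspase-Glo 3/7 luminescence after 30min at room temperature.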
# [16] = molecular target: Progesterone receptor (Homo sapiens) (UniProt P06401); assay: qHTS assay to identify small molecule antagonists of the progesterone receptor (PR) signaling pathway (AID 1346795; active means well fitted inhibition curve with a large enough effect in the signal ratio in the repeat runs, not every such curve was filed as active; the % refers to the signal ratio; further: potency means the concentration at half of the fitted maximal effect)
# Method in brief: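 PR-UAS-bla HEK293T cells carrying a UAS-driven beta-lactamase reporter were plated in medium with 2% charcoal-stripped FBS and rested 6 hr at 37C. Compounds were added with 1 nM R5020 (final) for 16 hr, then FRET substrate loaded 2 hr at room temperature.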
# [17] = molecular target: Nuclear receptor subfamily 1 group I member 2 (Rattus norvegicus) (UniProt Q9R1A7); assay: Rat pregnane X receptor (rPXR) activation by small molecules, qHTS assay (AID 1346983); conditions: rPXR luciferase reporter cells, One-Glo luminescence, 24 h; max activation: stronger effect = higher value; further: potency means the concentration at half of the fitted maximal effect; nearly all actives have a fitted effect of over 20% in size
# Method in brief: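 Cell-based rPXR activation assay: rPXR cells, 2,000 per well, rested 5hr at 37 C, then exposed to compounds in DMSO for 24 hr at 37 C. Luciferase activity read by One-Glo luminescence after 30 min at room temperature.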
# [18] = molecular target: Nuclear receptor subfamily 1 group I member 2 (Homo sapiens) (UniProt O75469); assay: CYP3A4 induction through human pregnane X receptor (PXR) by small molecules, qHTS assay (AID 1346984); further: nearly all actives have a fitted effect of over 40% in size
# Method in brief: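 Induction measured in HepG2-based DPX-2 cells co-expressing human PXR and a CYP3A4 promoter-driven luciferase. After a 24-hour compound exposure, cells received CYP3A4 luciferin substrate at 3uM final for 3 hours, and light output was then recorded.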
# [19] = molecular target: Nuclear receptor subfamily 1 group I member 2 (Homo sapiens) (UniProt O75469); assay: Human pregnane X receptor (PXR) activation by small molecules, qHTS assay (AID 1346985); further: potency means the concentration at half of the fitted maximal effect; nearly all actives have a fitted effect of over 40% in size
# Method in brief: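 DPX-2 cells (HepG2 co-transfected with a PXR response element and a CYP3A4-promoter luciferase construct) were seeded at 2,000 per well, rested 5 hr at 37C, then exposed to DMSO-dissolved compounds for 24 hr. Activation was read as luciferase luminescence.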
# [20] = molecular target: Progesterone receptor (Homo sapiens) (UniProt P06401); assay: qHTS assay to identify small molecule agonists of the progesterone receptor (PR) signaling pathway (AID 1346784; calls by dose curve; further: nearly all actives have a fitted effect of over 30% in size)
# Method in brief: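 PR-UAS-bla HEK 293T cells carrying a UAS-driven beta-lactamase reporter were seeded in medium with 2% charcoal-stripped FBS, preincubated 6 hr at 37C, then exposed to compounds in DMSO for 16 hr; agonism was read by LiveBLAzer B/G FRET fluorescence.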
# Progesterone receptor (Homo sapiens), sequence (P06401 whole entry, looked up): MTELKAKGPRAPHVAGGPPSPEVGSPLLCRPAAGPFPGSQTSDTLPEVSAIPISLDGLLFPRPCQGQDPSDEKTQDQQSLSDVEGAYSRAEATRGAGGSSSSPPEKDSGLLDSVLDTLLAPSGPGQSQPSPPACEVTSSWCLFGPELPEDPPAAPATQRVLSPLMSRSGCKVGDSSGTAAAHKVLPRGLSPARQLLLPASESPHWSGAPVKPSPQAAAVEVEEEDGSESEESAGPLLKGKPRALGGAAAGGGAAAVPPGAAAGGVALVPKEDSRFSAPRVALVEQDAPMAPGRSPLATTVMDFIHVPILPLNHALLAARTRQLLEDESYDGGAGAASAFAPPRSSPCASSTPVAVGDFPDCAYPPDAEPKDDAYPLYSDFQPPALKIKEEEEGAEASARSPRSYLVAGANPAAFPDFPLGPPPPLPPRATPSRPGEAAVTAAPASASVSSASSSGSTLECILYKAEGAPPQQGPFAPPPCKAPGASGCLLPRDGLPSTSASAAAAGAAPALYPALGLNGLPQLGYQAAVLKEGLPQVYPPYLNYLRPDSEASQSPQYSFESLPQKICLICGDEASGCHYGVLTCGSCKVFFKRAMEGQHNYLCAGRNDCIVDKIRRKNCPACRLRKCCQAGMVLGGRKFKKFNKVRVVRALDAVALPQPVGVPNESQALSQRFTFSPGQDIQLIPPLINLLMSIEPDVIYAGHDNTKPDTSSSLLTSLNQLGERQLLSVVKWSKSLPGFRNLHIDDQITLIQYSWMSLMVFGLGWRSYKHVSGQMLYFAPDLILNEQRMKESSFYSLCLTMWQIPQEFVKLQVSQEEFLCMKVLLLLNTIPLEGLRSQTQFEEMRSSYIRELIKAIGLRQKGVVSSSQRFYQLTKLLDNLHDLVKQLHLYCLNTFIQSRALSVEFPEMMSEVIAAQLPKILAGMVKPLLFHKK
# Thyrotropin-releasing hormone receptor (Homo sapiens), sequence (P34981 whole entry, looked up): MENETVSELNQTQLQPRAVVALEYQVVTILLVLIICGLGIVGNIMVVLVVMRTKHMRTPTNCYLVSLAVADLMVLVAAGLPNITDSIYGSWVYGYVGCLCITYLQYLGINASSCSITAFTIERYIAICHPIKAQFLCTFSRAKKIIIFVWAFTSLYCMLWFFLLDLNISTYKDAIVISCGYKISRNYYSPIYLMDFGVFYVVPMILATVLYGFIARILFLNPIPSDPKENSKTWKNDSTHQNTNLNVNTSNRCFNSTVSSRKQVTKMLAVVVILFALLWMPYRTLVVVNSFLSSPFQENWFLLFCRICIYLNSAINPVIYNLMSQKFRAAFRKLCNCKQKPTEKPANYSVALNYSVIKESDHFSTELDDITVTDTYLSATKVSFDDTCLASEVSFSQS
# Nuclear receptor subfamily 1 group I member 2 (Homo sapiens), sequence (O75469 whole entry, looked up): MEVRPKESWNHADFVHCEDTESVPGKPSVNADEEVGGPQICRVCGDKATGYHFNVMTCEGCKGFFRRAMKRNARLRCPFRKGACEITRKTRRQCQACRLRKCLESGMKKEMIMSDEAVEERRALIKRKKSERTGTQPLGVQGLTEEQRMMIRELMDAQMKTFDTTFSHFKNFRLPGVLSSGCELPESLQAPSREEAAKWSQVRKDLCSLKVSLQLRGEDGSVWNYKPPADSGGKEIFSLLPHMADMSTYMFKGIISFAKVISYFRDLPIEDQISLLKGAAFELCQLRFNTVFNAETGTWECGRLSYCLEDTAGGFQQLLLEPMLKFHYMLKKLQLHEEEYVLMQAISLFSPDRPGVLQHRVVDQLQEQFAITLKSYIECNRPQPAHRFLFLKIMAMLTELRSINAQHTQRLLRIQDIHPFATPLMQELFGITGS
# Acetylcholinesterase (Homo sapiens), sequence (P22303 whole entry, looked up): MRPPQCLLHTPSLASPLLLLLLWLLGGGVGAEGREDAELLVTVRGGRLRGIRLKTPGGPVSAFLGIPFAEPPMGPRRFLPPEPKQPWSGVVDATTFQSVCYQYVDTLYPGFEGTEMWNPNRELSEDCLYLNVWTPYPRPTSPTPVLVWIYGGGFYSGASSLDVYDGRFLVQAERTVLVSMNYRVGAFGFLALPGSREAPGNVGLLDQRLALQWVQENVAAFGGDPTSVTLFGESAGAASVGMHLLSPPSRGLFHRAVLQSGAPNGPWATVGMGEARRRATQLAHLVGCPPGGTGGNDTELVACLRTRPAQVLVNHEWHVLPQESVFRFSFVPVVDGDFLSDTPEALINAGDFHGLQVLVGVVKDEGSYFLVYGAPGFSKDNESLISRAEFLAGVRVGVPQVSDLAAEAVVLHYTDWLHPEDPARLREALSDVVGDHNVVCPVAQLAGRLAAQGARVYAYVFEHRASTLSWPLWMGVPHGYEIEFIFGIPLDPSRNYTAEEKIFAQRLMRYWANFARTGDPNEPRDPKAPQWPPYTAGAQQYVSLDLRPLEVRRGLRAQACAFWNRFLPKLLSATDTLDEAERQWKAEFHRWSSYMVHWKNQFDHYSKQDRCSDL
# Nuclear receptor subfamily 1 group I member 2 (Rattus norvegicus), sequence (Q9R1A7 whole entry, looked up): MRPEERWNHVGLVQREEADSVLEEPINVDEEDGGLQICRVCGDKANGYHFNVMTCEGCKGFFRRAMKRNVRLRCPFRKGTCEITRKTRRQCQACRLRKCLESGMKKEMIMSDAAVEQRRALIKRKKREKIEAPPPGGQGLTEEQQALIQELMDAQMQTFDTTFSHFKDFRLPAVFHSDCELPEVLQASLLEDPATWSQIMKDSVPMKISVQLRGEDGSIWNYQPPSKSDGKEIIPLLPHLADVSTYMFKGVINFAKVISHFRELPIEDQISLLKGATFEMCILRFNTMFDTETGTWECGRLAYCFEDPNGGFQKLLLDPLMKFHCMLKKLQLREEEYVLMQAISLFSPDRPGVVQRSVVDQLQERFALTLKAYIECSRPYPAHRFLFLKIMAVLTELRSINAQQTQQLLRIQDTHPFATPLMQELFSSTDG
structure (smiles),measurement,setting,value
CC(C)(c1ccc(O)c(-c2ccccc2)c1)c1ccc(O)c(-c2ccccc2)c1,Potency,[1],61.1 µM (active)
same,Potency,[2],30.6 µM (active)
same,Potency,[3],34.7 µM (active)
same,Potency,[4],inactive
same,Potency,[5],inactive
same,Potency,[6],30.6 µM (active)
same,Potency,[7],43.3 µM (active)
same,Potency,[8],61.1 µM (active)
same,Potency,[9],24.3 µM (active)
same,Potency,[10],inactive
O=C1c2ccccc2C(=O)C1C(=O)C(c1ccccc1)c1ccc(Cl)cc1 (centres undefined),Potency,[11],inactive
same,Potency,[12],inactive
same,outcome,[13],inactive
same,Potency,[6],21.7 µM (active)
same,Potency,[14],inactive
same,Potency,[7],15.4 µM (active)
same,Potency,[15],inactive
same,Potency,[8],30.6 µM (active)
same,Potency,[9],19.3 µM (active)
same,Potency,[10],inactive
N#CSCSC#N,Potency,[11],inactive
same,Potency,[2],inactive
same,Potency,[3],inactive
same,outcome,[13],inactive
same,Potency,[4],inactive
same,Potency,[5],inactive
same,Potency,[6],39.8 µM (active) and 53.9 µM (active)
same,Potency,[7],9.91 µM (active) and 9.59 µM (active)
same,Potency,[15],inactive
same,Potency,[8],62.5 µM (active) and 67.9 µM (active)
same,Potency,[9],22.2 µM (active) and 19.1 µM (active)
CCCCCCCCc1ccc(O)cc1,Potency,[16],20.4 µM (active)
same,Potency,[12],inactive
same,Potency,[3],inactive
same,outcome,[13],inactive
same,Potency,[6],54.8 µM (active)
same,Potency,[14],43.5 µM (active)
Clc1ccc(CO/N=C(\Cn2ccnc2)c2ccc(Cl)cc2Cl)c(Cl)c1,Potency,[11],21.1 µM (active)
same,Potency,[2],15 µM (active)
same,Potency,[12],inactive
same,Potency,[3],inactive
same,outcome,[13],inactive
same,Potency,[4],inactive
same,Potency,[5],inactive
same,Potency,[7],16.8 µM (active)
same,Potency,[15],inactive
same,Potency,[9],8.41 µM (active)
same,Potency,[17],25.1 µM (active)
same,Potency,[18],inactive
same,Potency,[19],1.41 µM (active)
same,Potency,[10],inactive
CCOCCOC(C)=O,Potency,[3],inactive
same,outcome,[13],inactive
same,Potency,[4],inactive
same,Potency,[5],inactive
same,Potency,[6],inactive
same,Potency,[14],inactive
same,Potency,[7],inactive
same,Potency,[8],inactive
same,Potency,[10],inactive
CC(C)C1CCC(Cc2ccc(Cl)cc2)C1(O)Cn1cncn1 (centres undefined),Potency,[16],3.4 µM (active)
same,Potency,[12],54.4 µM (active)
same,Potency,[5],inactive
same,Potency,[6],48.1 µM (active)
same,Potency,[14],67.9 µM (active)
same,Potency,[7],30.3 µM (active)
same,Potency,[15],inactive
same,Potency,[8],60.5 µM (active)
same,Potency,[9],21.5 µM (active)
same,Potency,[10],inactive
CC[C@H]1C[C@@H]2C[C@H]3c4[nH]c5ccc(OC)cc5c4CCN(C2)[C@@H]13,Potency,[20],inactive
same,Potency,[3],inactive
same,outcome,[13],inactive
same,Potency,[4],inactive
same,Potency,[5],inactive
same,Potency,[6],47.7 µM (active)
same,Potency,[14],inactive
same,Potency,[15],inactive
same,Potency,[9],inactive
same,Potency,[10],inactive
O=[N+]([O-])c1c2ccccc2cc2ccccc12,Potency,[11],27 µM (active)
same,Potency,[12],inactive
same,Potency,[3],inactive
same,Potency,[4],inactive
same,Potency,[5],inactive
same,Potency,[14],inactive
same,Potency,[15],inactive
same,Potency,[9],21.7 µM (active)
same,Potency,[10],inactive
Nc1ccc(Cl)cc1C(=O)c1ccccc1,Potency,[20],inactive
same,Potency,[11],inactive
same,Potency,[2],inactive
same,Potency,[12],inactive
same,Potency,[3],inactive
same,outcome,[13],inactive
same,Potency,[14],inactive
same,Potency,[7],61.1 µM (active)
same,Potency,[15],inactive
same,Potency,[9],61.1 µM (active)
same,Potency,[10],inactive
Oc1cc(Cl)c(Cl)c(Cl)c1,Potency,[16],13 µM (active)
same,Potency,[11],inactive
same,Potency,[12],inactive
same,outcome,[13],inactive
same,Potency,[4],inactive
same,Potency,[5],inactive
same,Potency,[14],inactive
same,Potency,[7],65 µM (active)
same,Potency,[9],29.1 µM (active)
same,Potency,[10],inactive
COc1cc(C=O)cc2c1[C@H](COC(N)=O)[C@]1(OC(C)=O)ON2C[C@H]2[C@@H]1N2C(C)=O,Potency,[12],inactive
same,Potency,[3],inactive
same,outcome,[13],inactive
same,Potency,[4],inactive
same,Potency,[5],inactive
same,Potency,[6],1.93 µM (active)
same,Potency,[14],0.193 µM (active)
same,Potency,[7],61.1 µM (active)
same,Potency,[8],2.73 µM (active)
same,Potency,[9],inactive
same,Potency,[10],inactive
N#CCCC(Br)(C#N)CBr (centres undefined),Potency,[2],inactive
same,Potency,[12],inactive
same,Potency,[3],inactive
same,outcome,[13],inactive
same,Potency,[5],inactive
same,Potency,[14],inactive
same,Potency,[7],30.6 µM (active)
same,Potency,[15],inactive
CCc1nn(C)c(C(=O)NCc2ccc(C(C)(C)C)cc2)c1Cl,Potency,[2],54.5 µM (active)
same,outcome,[13],inactive
same,Potency,[4],inactive
same,Potency,[5],inactive
same,Potency,[6],10.9 µM (active)
same,Potency,[14],inactive
same,Potency,[7],0.243 µM (active)
same,Potency,[8],34.4 µM (active)
same,Potency,[9],27.3 µM (active)
same,Potency,[10],inactive
O=CC(Br)(Br)Br,Potency,[20],inactive
same,Potency,[11],inactive
same,Potency,[2],inactive
same,outcome,[13],inactive
same,Potency,[6],43.1 µM (active)
same,Potency,[14],inactive
same,Potency,[7],19.3 µM (active)
same,Potency,[15],inactive
same,Potency,[8],54.3 µM (active)
same,Potency,[10],inactive
